Results reported in PubChem BioAssay AID1159580 (chemical genetic matrix, 2015).
Values joined by “and” are separate entries in the source; they are usually repeats but may differ in a detail not shown here. Identical values can stand only once. Among all 5,500 compounds or so, about 2,000 (36%) were called active. Roughly 18% stayed inconclusive and do not appear here. No stated cut-off is given here; in the data, active means normalized growth mostly below about 0.91 (no sharp cut-off); inconclusive means no clear call, values can overlap the other calls; inactive means mostly above about 0.92. The list shows a part of the results.

Experiment: chemical genetic growth profiling, strain panel (AID 1159580);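 further: tested at 20 µM; growth read once vehicle control cultures reached saturation at 30 °C; 1 = growth at the plate median or of vehicle wells; lower values mean less growth of the strain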
Settings: S. cerevisiae deletion strains, growth OD

Measured: normalized growth

COc1ccc2c3c1O[C@H]1C[C@@H](O)C=C[C@@]31CCN(C)C2
inactive: locus YAL013W, strain DEP1, hits give low values 1.01 | locus YAL021C, strain ccr4, hits give low values 1.02 | locus YAL026C, strain drs2, hits give low values 0.993 | locus YAL030W, strain snc1, hits give low values 0.984 | locus YBL061C, strain skt5, hits give low values 0.994 | locus YBR009C, strain hhf1, hits give low values 1.01 | locus YBR021W, strain FUR4, hits give low values 0.999 | locus YBR023C, strain chs3, hits give low values 0.992 | locus YBR171W, strain sec66, hits give low values 1.01 | locus YBR229C, strain ROT2, hits give low values 1 | locus YBR231C, strain swc5, hits give low values 0.984 | locus YBR279W, strain paf1, hits give low values 0.992 | locus YCL011C, strain gbp2, hits give low values 0.998 | locus YCL016C, strain dcc1, hits give low values 0.999 | locus YCL029C, strain bik1, hits give low values 1.02 | locus YCL061C, strain MRC1, hits give low values 1.02 | locus YCL069W, strain vba3, hits give low values 1 | locus YCR088W, strain abp1, hits give low values 1 | locus YDL005C, strain med2, hits give low values 0.995 | locus YDL035C, strain GPR1, hits give low values 1.01 | locus YDL040C, strain nat1, hits give low values 1 | locus YDL074C, strain BRE1, hits give low values 1 | locus YDL101C, strain DUN1, hits give low values 0.996 | locus YDL134C, strain PPH21, hits give low values 1.01 | locus YDL185W, strain tfp1, hits give low values 1.02 | locus YDL192W, strain arf1, hits give low values 1.01 | locus YDR001C, strain nth1, hits give low values 0.998 | locus YDR069C, strain doa4, hits give low values 0.997 | locus YDR101C, strain arx1, hits give low values 1.01 | locus YDR137W, strain rgp1, hits give low values 1.03 | locus YDR150W, strain NUM1, hits give low values 1.01 | locus YDR159W, strain sac3, hits give low values 0.935 | locus YDR162C, strain NBP2, hits give low values 0.97 | locus YDR195W, strain ref2 0.946 | locus YDR297W, strain sur2, hits give low values 1.01 | locus YDR318W, strain mcm21, hits give low values 1.05 | locus YDR334W, strain swr1, hits give low values 0.994 | locus YDR335W, strain msn5, hits give low values 1.02 | locus YDR388W, hits give low values 1.01 | locus YDR392W, strain spt3, hits give low values 1.05 | locus YDR502C, strain sam2, hits give low values 1.01 | locus YEL003W, strain gim4, hits give low values 0.985 | locus YEL037C, strain rad23, hits give low values 1 | locus YEL061C, strain CIN8 (second series), hits give low values 1.01 | locus YEL061C, strain CIN8, hits give low values 1.01 | locus YER015W, strain faa2, hits give low values 0.993 | locus YER016W, strain bim1, hits give low values 1.01 | locus YER110C, hits give low values 1.02 | locus YER111C, strain swi4, hits give low values 0.997 | locus YER155C, strain BEM2 (second series), hits give low values 1.01 | locus YER155C, strain BEM2, hits give low values 0.998 | locus YER167W, strain BCK2, hits give low values 1.03 | locus YFR010W, strain ubp6, hits give low values 0.986 | locus YGL078C, strain dbp3, hits give low values 0.992 | locus YGL086W, strain mad1, hits give low values 1.04 | locus YGL167C, strain pmr1, hits give low values 0.997 | locus YGL173C, strain kem1, hits give low values 0.997 | locus YGL227W, strain vid30, hits give low values 0.997 | locus YGL240W, strain doc1, hits give low values 0.999 | locus YGL248W, strain PDE1, hits give low values 1.01 | locus YGL253W, strain hxk2, hits give low values 1.01 | locus YGR078C, strain PAC10, hits give low values 0.981 | locus YGR135W, strain pre9, hits give low values 1 | locus YGR229C, strain SMI1, hits give low values 0.981 | locus YGR252W, strain gcn5, hits give low values 1.08 | locus YHR013C, strain ard1, hits give low values 1.01 | locus YHR027C, strain rpn1, hits give low values 1 | locus YHR030C, strain SLT2, hits give low values 1.01 and 0.985 | locus YHR079C, strain IRE1 (second series), hits give low values 1.02 | locus YHR079C, strain IRE1, hits give low values 0.989 | locus YHR094C, strain hxt1, hits give low values 1.01 | locus YHR129C, strain ARP1, hits give low values 1.01 | locus YHR142W, strain chs7, hits give low values 0.982 | locus YHR200W, strain rpn10, hits give low values 1.02 | locus YIL066C, strain RNR3, hits give low values 1.01 | locus YIL073C, strain SPO22, hits give low values 1.04 | locus YIL125W, strain kgd1, hits give low values 1.01 | locus YIR030C, strain dcg1, hits give low values 1.02 | locus YJL092W, strain hpr5, hits give low values 1 | locus YJL095W, strain BCK1 (second series), hits give low values 1.01 | locus YJL095W, strain BCK1, hits give low values 1.01 and 0.995 | locus YJL115W, strain asf1, hits give low values 1.01 | locus YJL129C, strain trk1, hits give low values 0.983 | locus YJL134W, strain LCB3, hits give low values 1.01 | locus YJL154C, strain vps35, hits give low values 1.01 | locus YJL164C, strain tpk1, hits give low values 1 | locus YJL166W, strain qcr8, hits give low values 1.01 | locus YJL168C, strain set2, hits give low values 1.01 | locus YJL187C, strain SWE1 (second series), hits give low values 1 | locus YJR043C, strain POL32, hits give low values 1.03 | locus YJR066W, strain TOR1, hits give low values 0.935
